For orientation: inhibition means the change of the read-out against control, counted positive when it falls.

About 1,300 (0.41%) of roughly 320,000 compounds were called active. Roughly 3% stayed inconclusive and do not appear here. How the calls were made is not given here. Only a sample is shown. Potency and affinity values are given separately.

The values that follow come from PubChem BioAssay AID488890 (Southern Research Specialized Biocontainment Screening …, 2010).

The experiment can be described thus: growth inhibition of non-replicating M. tuberculosis (AID 488890).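 Further: plate controls were DMSO cells for no effect and high antibiotic wells for full effect.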 The conditions noted are these: Mycobacterium tuberculosis non-replicating, at 25 µM, stronger effect = higher value.
In the case of `Cc1ccc(C(=O)CN2C(=O)NC3(CCCCCC3)C2=O)c(C)c1`, the inhibition is -9.85%.
`CCOc1ccc(-c2nnc3sc(COc4ccc(Cl)cc4)nn23)cc1`: the inhibition was -1.47%.
Next, `CS(=O)(=O)Nc1cccc(C2=NN(C(=O)c3ccccc3Cl)C(c3ccccc3O)C2)c1` (stereo unspecified): 30.8%; `CC1CCN(S(=O)(=O)c2cccc(C(N)=O)c2)CC1`: 0.16%.
Next, `CCn1c(CCCCc2n[nH]c(=S)n2CC)n[nH]c1=S`: -11.8%; `CC(=O)Nc1ccc(NC(=O)C2CCN(C(=O)NC3CCCCC3)CC2)cc1`: -3.9%.
The figure for `Cn1nc(C(=O)NNC(=O)C2CSC3(C)CCC(=O)N23)c2ccccc2c1=O` (stereo unspecified) is -11.1%; for `Cc1ccc2[nH]c(C)c(CCNC(=O)c3c(N)no[n+]3[O-])c2c1` it is 28.6%; for `O=C(NCCCn1ccnc1)c1cc2cc([N+](=O)[O-])ccc2oc1=O` it is -4.48%.
With `COC(=O)c1ccc(-c2csc(NC(=O)C3=COCCO3)n2)cc1`, the inhibition was determined as 34.1%.
The figure for `CC(C)NC(=O)c1cc(=O)n(C)c(=O)n1C` is 1.53%; for `Cc1nn(C)c(Oc2ccc(Cl)cc2)c1C(=O)O` it is 5.18%; for `O=S(=O)([N-]c1nc2ccccc2nc1-n1cc[n+](Cc2ccccc2)c1)c1ccc(Br)cc1` it is 8.51%.
The figure for `Cc1cccn2c(=O)c3cc(C(=O)N4CC(C)CC(C)C4)sc3nc12` (stereo unspecified) is 0.79%; for `CC(C)Cn1c(NCCN(C)C)nc2c1c(=O)[nH]c(=O)n2C` it is -11.4%; for `Cc1cc(C)n(-c2nc3c(c(=O)[nH]c(=O)n3C)n2CC(C)C)n1` it is 0.87%.
The figure for `Cn1c(=O)[nH]c(=O)c2c1nc(N)n2Cc1ccccc1` is -16.3%.
For `CSc1nc2c(c(=O)[nH]c(=O)n2C)n1Cc1ccccc1`, the inhibition came to 4.61%.
Regarding `O=C(Nc1nnc(S(=O)(=O)N2CCCC2)s1)c1cccc([N+](=O)[O-])c1`, the inhibition came to 43.7%.
`NC(=O)c1ccc[n+](Cc2ccccc2)c1`: the inhibition is -8.91%.
Consider `CC(C)(C)C1CCC(C(=O)Nc2ccccc2)CC1` (stereo unspecified), for which the inhibition stood at 77.8%.
Next, `CCN1CCCC1CNC(=S)Nc1ccc(C(C)=O)cc1` (stereo unspecified): 16.8%; `COc1cc(/C=C2\N=C(C)OC2=O)cc(OC)c1OC`: -3.11%.
Next, `COc1cc(/C=C2\SC(c3ccc(C)cc3)=NC2=O)cc(OC)c1OC`: 16.6%; `CCCC1CC(C)(C(=O)CSc2n[nH]c(-c3ccccc3)n2)OC1=O` (stereo unspecified): -9.58%.
With `CCOc1nc2ccccc2cc1/C=C/C(=O)O`, the inhibition amounted to 16.5%.
As to `Cc1ccc(N2C(=O)CC(N3CCSCC3)C2=O)c(C)c1` (stereo unspecified), the inhibition is 66.2%.
On to `O=C1CC(N2CCSCC2)C(=O)N1c1ccccc1` (stereo unspecified), for which the inhibition amounted to 17.6%.
`COc1ccc(C(=O)O/N=C(/c2cccs2)C(C)(C)C)cc1`: the inhibition was 35.7%.
The figure for `COc1ccc(-c2nnc(NC(=O)Cc3ccccc3)s2)c(OC)c1` is 6.43%; for `O=C(Nc1nncs1)c1cc2c(s1)CCC2` it is 2%; for `COc1ccc(CCNc2nc(-c3ccncc3)cs2)cc1OC` it is 15.7%.
Next, `O=C(Nc1nc(-c2ccccc2)cs1)c1ccco1`: 11.8%.
The figure for `O=C(Nc1nc(-c2ccncc2)cs1)c1ccco1` is -9.61%.
Turning to `Cc1cccc(Nc2nc(-c3cccs3)cs2)n1`, the inhibition was 3.92%.
`Cc1cccc(Nc2nc(-c3ccc(F)cc3)cs2)n1`: the inhibition was determined as 18.9%.
The figure for `O=C(CCS(=O)(=O)c1ccccc1)Nc1nc(-c2ccc(F)cc2)cs1` is 0.28%.
In the case of `COc1ccc(CCNc2nc(-c3cccnc3)cs2)cc1OC`, the inhibition was -6.11%.
As to `O=C(CCS(=O)(=O)c1ccccc1)Nc1nc(-c2cccs2)cs1`, the inhibition amounted to 75.7%.
Next, `O=C1CC(/C=C/c2ccc([N+](=O)[O-])cc2)=Nc2ccccc2N1`: 30.3%; `Cc1ccc(C)c(N2N=C(C(=O)O)CCC2=O)c1`: -0.55%.
Next, `Cc1cc(N2CCN(c3ccccc3)CC2)n2nnnc2n1`: -6.03%; `O=C(c1nc2ccccn2c1CNCCCn1nnc2ccccc21)N1CCOCC1`: -59.9%.
The figure for `O=C(CSc1nnc(-c2ccncc2)o1)Nc1ccccc1Cl` is -10.3%; for `Cc1cc(C)cc(N(CCC#N)C(=O)CSc2ncnc3sccc23)c1` it is 7.69%; for `Cc1ccc(C(=O)N[C@H](C(=O)N2CCN(c3ccccc3F)CC2)C(C)C)cc1` it is 9.21%.
`COc1ccc2cc(C(=O)C3CCCN(C(=O)c4snnc4C)C3)ccc2c1` (stereo unspecified): the inhibition was determined as 16.9%.
`O=C(O)c1ccc2noc(-c3ccccc3)c2c1`: the inhibition amounted to 26.3%.
Next, `COc1ccc(CNC(=O)CN(C(=O)CCC(=O)Nc2ccccn2)c2ccccc2OC)cc1`: 10.4%.
The figure for `c1ccc(Nc2nc(-c3ccncc3)cs2)cc1` is 0.69%.
The figure for `c1ccc(-c2csc(Nc3cccnc3)n2)nc1` is 24.5%.
Regarding `CC(C)(C)[C@H](N)C(=O)N[C@H]1CCC2C3CC=C4C[C@@H](O)CC[C@]4(C)C3CC[C@@]21C` (stereo partly specified), the inhibition came out at 67.1%.
Next, `COC(=O)c1cc(C(=O)c2cc(Cl)ccc2O)coc1=N`: 36%; `CC(C)OC(=O)c1cc(C(=O)c2cc(Br)ccc2O)coc1=N`: 76.9%; `COc1cc(OC)cc(-c2nnc(NC(=O)CCS(=O)(=O)c3ccccc3)o2)c1`: 78.9%.
Next, `CC(=O)Nc1nnc(-c2ccco2)o1`: 4.52%; `O=C(Cc1ccccc1)Nc1nnc(-c2ccco2)o1`: -4.54%; `Cc1ccccc1C(=O)Nc1nnc(-c2ccco2)s1`: -20.8%.
Turning to `CCCCN(C(=O)CSCC(=O)Nc1ccc(OC)cc1)c1c(N)n(Cc2ccccc2)c(=O)[nH]c1=O`, the inhibition worked out at 33%.
The figure for `Cc1ccc[n+](CC(=O)Nc2nc3ccccc3s2)c1` is 2.08%.
Next, `CN(C(=O)CN1CC=C(c2ccccc2)CC1)c1c(N)n(Cc2ccccc2)c(=O)[nH]c1=O`: 8.33%; `CN(C(=O)COC(=O)Cc1c(Cl)cccc1Cl)C1CCS(=O)(=O)C1` (stereo unspecified): -4.22%.
Next, `CCCCCC(=O)Nc1ccc2ccccc2c1`: 58.5%.
`CCC(=O)Nc1ccc2ccccc2c1`: the inhibition turned out to be 14.1%.
In the case of `CCCCn1c(N)c(N(Cc2ccccc2OC)C(=O)c2ccc(N3CCCC3=O)cc2)c(=O)[nH]c1=O`, the inhibition was 18.9%.
Take `N#CCSc1ncccc1-c1nc2ccccc2[nH]1`: the inhibition was -0.28%.
Next, `COc1ccc(Nc2ccccc2C(=O)O)cc1`: 3.87%; `COc1ccc(Nc2cccccc2=O)cc1`: 3.01%; `Nc1cccc(Nc2ccccc2)c1`: 2.41%.
The figure for `Cc1ccc(Nc2ccccc2)cc1` is 1.99%; for `Cc1ccc(Nc2cccccc2=O)cc1` it is 16.8%; for `c1ccc(Nc2cccc3c(Nc4ccccc4)cccc23)cc1` it is 42.5%.
Next, `c1ccc(Nc2ccccc2)cc1`: 6.24%; `Nc1ccccc1Nc1cccc(C(F)(F)F)c1`: 47%; `Cn1nc(C(=O)NNC(=O)c2cccc(Cl)c2)ccc1=O`: 1.12%.
With `O=S(=O)(NC1=NCCCCC1)c1cc(F)ccc1F`, the inhibition was -1.39%.
